From the supplement of paper PMC10105736 come the findings set out here.

Unmarked numbers belong to inactive results.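 Rule for the calls: active = MAPPIT score above the 99th percentile of random reference set scores in the same batch; inactive = at or below it.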

Holding throughout (assay): MAPPIT interaction score (arbitrary units); higher = stronger binary interaction signal, active = hit call of the paper
One test addresses lwr. Conditions: MAPPIT configuration: N-N.
The target of the next test is mei-P22. The settings on record: MAPPIT configuration: N-N; pair source set: screen_2.
The target in another test is msd5. Conditions: MAPPIT configuration: N-N; pair source set: Curagen_low_conf.
The target of the next test is mod(mdg4). Conditions: pair source set: Lit-BM-16.
A further test has as its target su(Hw). The settings on record: MAPPIT configuration: N-C; pair source set: Lit-BM-16.
The next test deals with mira. Conditions: MAPPIT configuration: N-C; pair source set: Lit-BM-16.
The next test has as its target nos. The settings on record: pair source set: Lit-BM-16.
A further test has as its target msl-2. Conditions: pair source set: Lit-BM-16.
Another test addresses mal. The settings on record: MAPPIT configuration: N-N; pair source set: Lit-BS-16.
The next test concerns the target otp. The settings on record: MAPPIT configuration: N-N; pair source set: screen_2.
The target of the next test is mnb. Conditions: MAPPIT configuration: N-N; pair source set: Finley_Y2H.
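Note: HEK293T cells with Epo stimulation, STAT-responsive firefly luciferase reporter, fold induction versus unstimulated cells divided by the larger fold induction of two negative controls lacking either bait or prey.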

B1: CG12259 (protein)
chain: MAHYKGAASEAGRAAQLMKKREIQQQEIEFRKKKIEEELKLDKIENKFATHYDAVEQQLKSSTIGLVTLDEMKAKQEDIVREREKKLAQKKDEKDREKQRALEAIQAEKNKQKRQIQALSFNLDDDEEEEEEDDEDHDKKQLKIKQEDQPKPKWTEIKEDILPIKKKKICKNPDVDTSFLPDREREEQENRLREQLRQEWVMQQAELKDEDISITFSYWDGSGHRRNVLMKKGNSIYQFLQKCLELLRKEFIELKTVMADQLMYVKEDLILPHHYSFYDFIVTKARGKSGPLFQFDVHDDVRMISDASVEKEESHAGKVLLRSWYERNKHIFPASRWEPYDPTKSYDKYTIKDKDKSKK
For the molecule B1, the MAPPIT interaction score with lwr (pair source set: Finley_Y2H) was 0.18.

B2: mei-P22 (protein)
chain: MDRTTVVPSPASTYCSFMGGSQHSPLRRSQRLIDKENRDLQKIPPKSLSPQLFGNTEDDYSELLLQQGKVVHLKPAAKLVPVRSSDNLVHLGSRDKVVPLKTSNRIVHLKPPYKIIHLKSLDEVEKTVKKKNNIQKEVHQRNSQRRSIQCTPKKRGRKPKQPAKKLQSRISTDQLGSTPSPSKLPAKYPAHFVHQLPPAEDSSCATRRRSLSAPAMQLSDLSLTPDEIQTPERRGEIVNKSPSDLDSDVSLNFSLSDSIGEIFGTKDISSILTMQRPRQYILLEEHLPTLATMLNVDLERLRCVLDITQGLSHEQILRFPIKHEEDELEVP
As to B2, the MAPPIT interaction score with mei-P22 was 4.86 (active).

B3: pcs (protein)
chain: MSSAEDGELDPQIQIELENLNSATDEINKLEIELEEANSTFRILLNESTRRLKVSSKKLGNCIEKARPYYEALDKAREAQIECQKAAVKFQRANEIHAAAKETVALAEQRFMSNSHEWQFDNAWQEMLNHATQKVMDAETQKADCHAEHQRLTKLFNAAEQKLQQLEDRFRRSINKSRPYFEEKQVCQDQLQTQKNRIQELQQQVAGAKSTYSTALRNLERISEDIHRQRGDFPTPPGPREPGVGAELNSPTSSALPSLPDFQLELEKCDYPSIAGSQMSLGAKTPQAAAETEDEEDACDYDETGAGELRGVVDERDLEALRQKVKILAVRPIEGGDGQQQNDVWEHELKATVDKLDHLMMLKETAKRQQTNRLKSTEQRPDSLGAEALKRHCDVVEVKVTSCATTASLPVTPHHQLNHLAPPTPIKKLQQQLAPLPSVNVSMRELPLLARLSNELLDRSSAAFGGVRKTLRRRSLE
On to B3, for which the MAPPIT interaction score in the test with lwr (pair source set: Curagen_low_conf) is -0.177.

B4: lobo (protein)
chain: MPKVLFQKYKKVVSNIDPSRYSAKFKEIDEQRRSQGSESDFADEMEGEFEAEMEEMGSSEFSLSEGEPSLNIGKIDLSFPETVEEFENSPQCYPPSYYTLSPKERLLLLYAENFRKQLVLSYPKRRAMVLALPNECKVQKFVCTTIRPTAFIYTQLISSVEEIAKFVADFIQYEPLQDPINLPNRLISPETLLRKRKGNSYEMATLLVSMLIGAGHPALVVSGVAREETILNDQLAVPYPYPIVEVEVEEVKPKVEKPGQKYKLRGLPDLKSHLEEDMAEVHRQKEAEEKRIQDEIIRKQMEDLELLAVDRYHYRRSHAWVVIINNAPWSVKPKTTYTDVNGDVVEAPPTAIFIEPSTGFICETGCKQYILVDSIWNEYNYYVCKQKHQRVSELRWDLRDTKDWEHMLPGEPPEMRIYKMASDENVADEERDISEEKHLDCIGSWVERLHIGLADFEQRFPSSEKKIQYKGAIHERFSPYSQRDGKVMQLTIFNNDECTIPKVRYEYYENRSDLMRHVKYTYATDQFEEIFNKGRNDSLKSIEYFSDPSQQRKVHFFSASRIDSLELMVVEPGSLILHYKDRSDKCWYKEFEFTPAGNVLKKVTEKFLKASANDVCSNDIATRTFLFQQNKIVLKFHYTFGALTATVVEFTKPPRPDYGKELIYDEKLTKIYKANPLDPTRTNLELYRLLCEQLQYEDHLRKNFEKIFEDINNVFDLRKSEKAEPKLKFSIFDPLRNGAARAIRMRQFEEEEELKKEIASKPADFLAPYLVPYKHQEELTPEQSQNAYNACLNDLKSRFVSLLNNLQRHYEDLTSESKSLNRFLNKFENQFNNYDYKRLVQQSKDLELNKRMVQQRLTLTHEESQKKYEVVKNSLLKDPRLNFKKDDLARRASETSK
For the molecule B4, the MAPPIT interaction score with msd5 was 2.32.

B5: Cp190 (protein)
chain: MGEVKSVKVDNWGVFFLQKLQNFFNKTDYCDLTLQFRDNSQLKVHRLVLSACTDYFNVLEQTCEIVDDALIMPNEFQADVVVPIVNFMYTGTLEFELKMYGKLLRTAKEMNMTVLLKLLEAHRRTMENVNRQQRPPSPKGIRRRTVGQPSSGLPQQRVLGPSPQSRNVATPIAQRANTQRGSTGNTMSRTSGGSNRSPYGDSSNVKQEPTSPFEQLRKGYNNNKRPAQTSLLSPPSKKPSLEEVKEFAEQQRMRKQIAAEYGDNDPEYDGGMLYDDVHAGDDDDDDMPPQPSTSKQQSPQGTQTQLEHGSTTIILKQDSPSQTPTIIVKDSSNAKLNHTKIIAEVLRQYPHIVKGHKNIKLKIMPNTPAAPTEKSAPATVKPPANQSSATTSPHKKLHVSFKADKSTPLITAQQKAASSQQKSGTSQTTGNQGTGANPPANTAAAQKRRIDSKTMHALIAQGAENTTGPWLCLRCGVNGRPISIPSYRGFRRHLINTHKETIDPALCEHCGWRSVNNRELHFHMYMEHQTKSLLYTFAECALCNQSYRTKGELEAHINEVHTDDNKQQCIYCNKVFEQELQLYRHMKSYHKEQALEDGIIDETDEEFLGSQDEEEEAEGDEEQEPEQTGKVRILSDISLPATSAITVQQAQQEQLQEEDVEQVQQEVKFVGADGNEVELTDEQRKEILSQLNQQQAGATAGGVVMVLSEPEAEHVKQETDEKSLAGTEEEYDDSQIYSELGAADSVESAKKNIADESKESIDNLEWAENLIAESEEQSNKEPKSDKPRDDISEKLKELTGDWTEDENDDDVDDKPATAELASELANKDPEPTVHEEEDDIDLALQSLHKGPEEATEEKASEESVTSADDAVDAVPNINSQPEKMDVDSEAADEKASKAEVQIKKEAELENDQEEFIKEDSPIPHSDSVAELREAVTASEGEDDVHLEADNIRKELLDELIAEAEKPDQEKDIVQSEENATTEALDRSVTDEDDLVPPTQVSTEQMEIDEPAAEKAAENNEDTRTADEKEAVEDKPNQTQDVTTAEKPTLESAKAGDEATSGEAASVDKVKSLISEWGDDDEDEDENGVSAAAKEEL
B5: the MAPPIT interaction score with mod(mdg4) (MAPPIT configuration: N-C) was 2.63; with mod(mdg4) (MAPPIT configuration: N-N) it was -0.119; with su(Hw), -0.381.

B6: brat (protein)
chain: MASSPTPSLDSMRGGANSIESYEHAGYLSDSPLTLSGSSPPASDSAICSDEYTGGSSVKSRSEVTVINGHHPISASVSSSSSASSSSCSSSSSSSSSSSSSSSSTSGLSGCGSTSSSVISANNVASSNGPGVIGSNLQSSNNGGNSGISSLVVGAGKGSNSSSNSSSSNTSANGSPPRCTACKSKCSDAVAKCFECQSYLCANCVTAHEFMHCFNGHNVCLIKGFEASTTGTPLSVGSPSNNPASNEFKYASSLTMMLQQQQQLDSQQQQQQQQLLPAQPMSQLSKIVLAAAAQANSQEQQREDSIYGSLHPQQQQQQQQQQQRQLFCPRHKQELLKFSCRTCCILVCKECIVLEHSTGLHELENVQSPGMTTSTGSTANESALQTLLADMRGKIGEIVGIAGNSDQNLTKVKLQYQKAHNELNETHQFFASMLDERKTELLKELETLYTAKVNSNNSWQQRSRDLIDKGLATCEAVERSPAPPSSLLTEALLLRKSLEQQLQTGIQEMQLPFEIEFMSNYQSIQAGVRNTFGYIRANSSDGGPTGMSLTSNGHGKQPPIARPTQSASNSSASSAGSGHHGHHQQSHHHGHHNHHQTAHHQQLQAQSSLHGLGLGLSGASLLDSSSSAGGAVGAFSNGGLLLGGRDRNALAVEQHFGELMPKRGGGGYTGSNGSATSAVAHYNPYEKWSNGGSDNLFSSVTSGVSGSSAVADAFASLSAVGGSVVSGAGAGGSTVSSESLLDLTNKLLSATIYPPKSQIKRQKMIYHCKFGEFGVMEGQFTEPSGVAVNAQNDIIVADTNNHRIQIFDKEGRFKFQFGECGKRDSQLLYPNRVAVVRNSGDIIVTERSPTHQIQIYNQYGQFVRKFGATILQHPRGVTVDNKGRIIVVECKVMRVIIFDQNGNVLHKFGCSKHLEFPNGVVVNDKQEIFISDNRAHCVKVFNYEGQYLRQIGGEGITNYPIGVGINSNGEILIADNHNNFNLTIFTQDGQLISALESKVKHAQCFDVALMDDGSVVLASKDYRLYIYRYVQLAPVGM
Consider B6, for which the MAPPIT interaction score was 1.62 in the test with mira, 0.0947 with nos (MAPPIT configuration: N-C) and 0.243 with nos (MAPPIT configuration: N-N).

B7: JIL-1 (protein)
chain: MSRLQKQNYEILSGTSTSRLKNHQHPRESESLAYEEPDQMVRNHLNGQLVANGNGKTRKNSNSETMTNGKKSKLNTEGSGSGSGKTLNYNNNNNNNNSISATNGQYTNSSSKTTSASARDYTYRETISPPTPPSPPTTNVADIVCISDAESEDGRDPEREYYDQDMEEDEPNGIEIDESSSSLSKAKSNNAAAAAAAAAAAAAAAASKASSSTTPSYAMPTSNSTPLDLDNEAHQRDLEAVTDLKYYVKLYSDEAVSLNDFKIIRVLGTGAYGRVFLVRKLTRHDAGKLYAMKVLNKITVVQKRKTAEHTKTERVVLEAIQRNPFLVSLHYAFQSSSKLYLVLDFANGGELFTHLYHSENFEESRVRVYIAEVVLALEQLHQLGIIYRDIKLENILLDGEGHIVLSDFGLSKILTAENEYRAHSFCGTLEYMAPEIIRTGPPGHDSAVDWWSVGVLTFELLTGASPFATSDGQVQQSEISRRIQKEQPMIPSSFSANARDFVLKMLEKNPKRRLGGNHRDASEIKEHPFFNGINWQELRTKRRKAPYKPTLTAEDDVQNFSNEFTDQVPEDPECDAPPSRIRLFRGYTYVAPEHLEQMRRDNHCEIQYFNTGLQNIPCRPDDLELGTRTSNGAYGTCHFVVDSSTDLVFLAKIIPLSKFRPSEVDALISCALDTTNHKNIVSYHGTFREKCETWIVMEYLSGPELTASIRMDEDSCREIFLQLVMAVRHIHSKHFIHGDLKPENIMFENREDRTVKLIDFGSACYNNRFKSWKDKPRYTLDYAPPEMLADANLVTYSPAVDIYGLGATLYTMLVGHRPYRQNEDDVDHSAAAHHELRKRMRRGTFNQRSMRWESASPAFRHLVSWCLQRDPADRPTLSDILDSEWLQYGSNDPDVDIILPQQMVVDLSEDTMEQPTGGMFDDQQQLEFMHDKSAEDEGITLVSEPMDTTVATHESRRNAAAFSSVVAPTTDDEIVHERFDPAFEVQADFYGFDENAPPLPLPEEYYSELPLPEEDRQYIPPPPALIPVEPETTFRRPRTRQQRRTESQLVQPVSVATYEDSKASLRVLMQQLPPPGDNVVARIPKRTHRVVRTLPPTFGTTKREENFYGFSKTAISWRKTRASWRHFCLLINGVQQVLKVRFKKARRVYCLPHIKEEKLDHAYEKPLTFPRPKAQLKRTKREPKVPRPPTRVQPERARAMRQLYQFQ
Regarding B7, the MAPPIT interaction score is 0.534 with msl-2 (MAPPIT configuration: N-C) and 0.0488 with msl-2 (MAPPIT configuration: N-N).

B8: cN-IIIB (protein)
chain: MGFDEKREPTGGRLRLQDIPALTQDHCRMRDPAEVERIINEFVIGGPERMQIVSDFDYTITKQRTEDGGAVPSSFGIFNACQSLPENFKAETDKLYHKYRPIEIDPHMPIAEKVQYMIEWWTKSGELTSGFPFDQSEIDQIASKYTHALRDRTHEFFADLQRLGIPTLVFSAGLGNSVVSVLRQANVLHPNVKVVSNFLQFRDGLLDGFQQPMIHTFNKNETVLNETSEYYDLVHTRDHIIVMGDSIGDADMASGVPASSHIMKIGFLFDHVEANMKKYMDTFDIVLVDDQTMDVPRTLLSLIEKQHKLNLEAPKQSSL
B8: the MAPPIT interaction score with mal was 1.36; with otp, -0.311.

B9: CG6153 (protein)
chain: MPHGHSHDHGGCSHEASDVDHALEMGIEYSLYTKIDLDNVECLNEETDGQGKSVFKPYEKRQDLSKYVESDADEELLFNIPFTGNIKLKGIIISGANDDSHPNMVKIFKNRPRMTFDDARAKPDQEFQLTRDARGEIEYSPKVVTFSSVHHLSLYFPSNFGEDITRIYYIGLRGEFTEAHYHGVTICNYESRANAADHKEKAFDGVGRAIQ
On to B9, for which the MAPPIT interaction score in the test with mnb is 1.74.
